Shown are actives, neighbours in structure and some others; about 10% of the full set was active somewhere.
ALDH1A1 inh = inhibitors of human aldehyde dehydrogenase 1A1; P00352; Purified ALDH1A1, NADH fluorescence, propionaldehyde substrate; Potency, µM (doses to about 75.3 µM), for the others: at the highest dose activity, negative = inhibition, actives largely listed as inhibitors; hit rate 7.3% among 220,000; active = well fitted inhibition curve with a large enough effect, not every such curve was filed as active; inconclusive = small, poorly fitted or top-dose-only effect, or another doubt; inactive = no such curve, though single readings can be large or run the other way;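 also: potency is read from the fitted curve at half-maximal effect; plate controls were no enzyme wells and a reference inhibitor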
Target sequence (P00352 whole entry, looked up): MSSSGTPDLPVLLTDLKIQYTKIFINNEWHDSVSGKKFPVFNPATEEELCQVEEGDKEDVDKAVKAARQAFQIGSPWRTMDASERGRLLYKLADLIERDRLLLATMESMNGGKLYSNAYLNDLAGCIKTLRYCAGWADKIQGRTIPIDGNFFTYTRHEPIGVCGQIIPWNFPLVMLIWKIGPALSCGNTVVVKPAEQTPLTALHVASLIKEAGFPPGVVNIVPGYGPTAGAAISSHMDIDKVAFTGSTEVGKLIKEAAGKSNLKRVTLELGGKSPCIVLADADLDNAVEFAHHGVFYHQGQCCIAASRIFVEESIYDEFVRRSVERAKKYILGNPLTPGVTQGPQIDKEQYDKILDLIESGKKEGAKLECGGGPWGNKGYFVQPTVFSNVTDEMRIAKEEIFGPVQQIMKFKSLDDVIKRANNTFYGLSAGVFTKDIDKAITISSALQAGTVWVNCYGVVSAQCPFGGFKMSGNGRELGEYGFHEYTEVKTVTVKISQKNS
GLA inh pH 4.5 = blocks human alpha-galactosidase A at pH 4.5 | P06280 | purified enzyme, 4-MU-alpha-Gal fluorescence, pH 4.5 | activity change, negative = inhibition, % at 105 µM | 230,000 tested, under 10 active | AID 1467;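 also: 0% = full activity with enzyme and -100% = basal without enzyme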
GLA spleen mod = inhibits or activates alpha-galactosidase in human spleen homogenate; P06280; human spleen homogenate, 4MU-alpha-Gal fluorescence, 40 min; Potency, µM (titrated, usually from 80 µM), for inactives: at the highest dose activity change, negative = inhibition, hits mostly inhibitors; hit rate 0.008% among 240,000; AID 2107;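 also: potency is read from the fitted curve at half-maximal effect; 0% = enzyme with vehicle and -100% = no enzyme basal signal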
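Spleen homogenate 1 ug + cpd (titration) + 4-MU-alpha-D-galactopyranoside 1 mM; 37C 40 min; 50 mM citrate/phosphate pH 5.0, 0.01% Tween-20; stop pH 10; fluorescence 365/440; AC50 via Hill.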
HPGD inh = HPGD (human) dehydrogenase inhibition; hit rate 4.3% among 150,000; P15428; purified HPGD, NADH fluorescence kinetic, PGE2 substrate; AID 894; Potency, µM, inactives show top-dose activity change, negative = inhibition, actives largely listed as inhibitors; active = well fitted inhibition curve with a large enough effect, not every such curve was filed as active; inconclusive = small, poorly fitted or top-dose-only effect, or another doubt; inactive = no such curve, though single readings can be large or run the other way; also: potency is read from the fitted curve at half-maximal effect
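NADH formation kinetics: reaction with 30 uM PGE2 and 1 mM NAD+ (final), 20 nM enzyme, Tris-HCl pH 8 with Tween 20, after 15 min compound preincubation at room temperature. Fluorescence change, last versus first of five reads.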
ALOX12 inhib = inhibitors of human 12-lipoxygenase (ALOX12); P18054; purified 12-hLO, xylenol orange hydroperoxide absorbance; hit rate 0.12% among 150,000; Potency, µM (titrated, usually from 57.1 µM), inactives show top-dose activity change, negative = inhibition, usual class: inhibitors; also: potency is read from the fitted curve at half-maximal effect; nearly all actives have a fitted effect of over 55% in size
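Xylenol orange chromogenic assay: hydroperoxide from 12hLO oxidises Fe(II), giving red-shifted Fe(III)-XO absorbance. Conditions: 150 nM enzyme, 40 uM arachidonic acid, 25 mM Hepes pH 7.0, 0.01% Triton X-100, 30 min, room temperature.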
PNC assembly inh = blocks assembly of the perinucleolar compartment; PC3M PTB-GFP, PNC prevalence imaging, 16 h; active compounds read low; activity change (PNC), negative = inhibition, % at 10 µM; hit rate 3.1% among 140,000; AID 2417;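 active = readout at or below -70, meaning at least 70% loss of cells showing the perinucleolar compartment, a nuclear body marking cancer cells; inconclusive = readout between -30 and a set limit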;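 also: plate controls were DMSO wells for no effect and camptothecin positive control wells for full effect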
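Read-out is percentage of cells bearing a perinucleolar compartment, from automated 20x imaging of fixed, Hoechst-stained PC3M PTB-GFP cells. Cells were seeded 4 h, then exposed 16 h to compound (23 nl of library stock) in duplicate plates.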
Numbers without * were called inactive; ? = inconclusive; · = not tested or not shown; [ ] = dose if it differs, or a comment. Unless noted, calls follow the shape of the dose curve; as a rule, active = well fitted curve in the direction sought with a large enough effect; inconclusive = small, poorly fitted or top-dose-only effect, or another doubt; inactive = no such curve, though single readings can be large; an effect the other way counts as inactive or inconclusive. Unless noted, % is scaled to controls: 0 for no effect and ±100 for the full control effect.

SMILES	ALDH1A1 inh	GLA inh pH 4.5	GLA spleen mod	HPGD inh	ALOX12 inhib	PNC assembly inh
O=c1c2ccccc2c(=O)n(Cc2ccccc2)n1Cc1ccccc1	?	-5	-4%	-14%	-5%	-1
CCOC(=O)CCc1c(C)nc(SCC(=O)O)c(C#N)c1C	25µM*	0	5%	-22%	-5%	-14
S=c1[nH]nc(C2CCCCC2)n1/N=C/C=C/c1ccccc1	3%	6	1%	18µM*	?	64
C=CCOC(=O)C(=O)/C=C/c1coc2ccccc2c1=O	32µM*	6	?	·	·	·
CNC(=O)[C@H]1O[C@@H](n2cnc3c(NCc4ccc(N)cc4)ncnc32)[C@H](O)[C@H]1O	3%	-5	13%	2%	·	·
COc1ccc(/C(O)=C2\C(=O)C(=O)N(CCN(C)C)C2c2cc(OC)c(OC)c(OC)c2)c(C)c1 (stereo not given)	28µM*	2	4%	-21%	-2%	31
CC(C)Cn1c(-c2ccc(Br)o2)n[nH]c1=S	10µM*	8	7%	-19%	-2%	-24
N#Cc1ccccc1-c1ccc2ncnc(N3CCNCC3)c2c1	-11%	7	-2%	?	-4%	·
O=C(c1ccco1)N1CCN(c2ncnc3scc(-c4ccccc4)c23)CC1	11µM*	2	7%	-20%	-3%	46
CC(C)C1CC(=O)NC(SCC(=O)Nc2ccc(Br)cc2)=C1C#N (stereo not given)	8.9µM*	-5	-7%	-2%	-11%	?
CC(C)OCCCNC(=O)C1CCC(CNS(=O)(=O)c2ccccc2)CC1 (stereo not given)	3.5µM*	3	4%	?	-3%	7
CC(C)(C)c1cc[n+](/C(C(=S)Nc2ccccc2F)=C(/[O-])c2ccc3c(c2)OCCO3)cc1	14µM*	7	2%	·	·	·
CCN(Cc1ccccc1)c1ccc(/C=N/NS(=O)(=O)c2ccc(C)c([N+](=O)[O-])c2)cc1	3.2µM*	-20	7%	?	0%	?
CCOC(=O)c1sc(NC(=O)c2cccc(S(=O)(=O)N(CC)CC)c2)cc1C	12%	8	6%	11%	-6%	-8
CCOC(=O)SC1=N/C(=C\c2ccc(N(C)C)cc2)C(=O)S1	5µM*	8	-12%	-22%	-3%	40
Cc1ccccc1-n1c(=O)cc(N2CCc3ccccc32)[nH]c1=O	?	8	2%	-21%	4%	-108*
COc1cccc2[nH]c(C(=O)NN)c(N)c12	28µM*	-9	1%	·	·	·
CCOC(=O)c1c(C)oc2c1c(C=NCC1CCCO1)c(O)c1ccccc12 (stereo not given)	-15%	-7	-6%	-7%	0%	56
Nc1nnc(Cc2ccc(Cl)cc2)s1	?	-2	-2%	-8%	2%	?
Cc1cc2ncn(CC(=O)O)c2cc1C	1%[13.5 µM]	·	·	-10%	-3%[11.4 µM]	·
Cc1nc2ccccc2c(C)c1C(=O)c1ccccc1	5%	-1	-4%	·	·	·
CC(C)(C)c1ccc(/C=C/C(=O)N2CCc3ccccc3C2)cc1	-1%	-2	0%	-6%	1%	105
CCOC(=O)C1CCCN(c2c(NCCN(C)Cc3ccccc3)c(=O)c2=O)C1 (stereo not given)	-7%	-2	-4%	-8%	-3%	17
Cc1cc(C)nc(SCc2nnc(SCC(=O)O)n2-c2ccccc2)n1	8%	1	-5%	·	·	·
CCOC(=O)N1CCN(C(=O)CNS(=O)(=O)c2cccs2)CC1	4%	5	-4%	1%	-4%	14
Cc1nc(CN2CCCCC2)cc(=O)[nH]1	8%	8	-11%	·	·	·
C=CCNc1oc(/C=C/c2ccccc2)nc1C#N	?	?	?	?	-2%	-24
Cn1cnnc1SC1c2cccc3cccc(c23)C1NS(=O)(=O)c1ccccc1 (stereo not given)	?	0	13%	-14%	3%	?
CN1/C(=C\C(=O)c2cncc(Br)c2)C(C)(C)c2ccccc21	-5%	-12	2%	-11%	-7%	-84*

Screening results: PubChem BioAssay, National Center for Advancing Translational Sciences (NCATS)
